# Screens deposited in PubChem by National Center for Advancing Translational Sciences (NCATS).
# Most compounds without a hit are left out; they make up all but 6% or so of the library.
# D3 antag: qHTS of D3 Dopamine Receptor Antagonist: qHTS | D(3) dopamine receptor (Homo sapiens), P35462 | D3R cells, DiscoveRx beta-arrestin luminescence, antagonist mode; stronger effect = lower value | max response, negative = inhibition, % | actives 2.5% (n = 360,000) | AID 652054, 2013; in the data active means max response below about -50%; inconclusive means no clear call, values can overlap the other calls; further: on the % scale 0 is the no-effect control and ±100 the full control effect
#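 Cells expressing the human receptor were seeded at 1500 cells/well, incubated overnight at 37 degrees C in 5% CO2, then exposed to library compounds with dopamine controls for 90 minutes at 37 degrees C before luminescent detection.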
# DRD3 agonist: qHTS of D3 Dopamine Receptor Agonist: qHTS; D(3) dopamine receptor (Homo sapiens), P35462; D3R DiscoveRx beta-arrestin cells, luminescence, 90 min; max activation, %; actives 0.58% (n = 410,000); AID 652048, 2013; in the data active means max activation above about 30%; further: 0% is about no effect
#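 Agonist-mode cell screen: cells plated at 1500/well and incubated overnight at 37 °C, then exposed to library compounds for 90 min at 37 °C. Detection reagent was added for 30–60 min at room temperature, and luminescence was read.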
# D1 agonist: Allosteric Agonists of the Human D1 Dopamine Receptor: qHTS | AID 504660, 2011 | activation, % at 2 µM | actives 1% (n = 360,000) | D(1A) dopamine receptor (Homo sapiens), P21728 | HEK293 T-REx D1 cells, calcium flux, agonist mode; in the data active means activation above about 30%; further: 0% is about no effect
# Target sequence (P21728 whole entry, looked up): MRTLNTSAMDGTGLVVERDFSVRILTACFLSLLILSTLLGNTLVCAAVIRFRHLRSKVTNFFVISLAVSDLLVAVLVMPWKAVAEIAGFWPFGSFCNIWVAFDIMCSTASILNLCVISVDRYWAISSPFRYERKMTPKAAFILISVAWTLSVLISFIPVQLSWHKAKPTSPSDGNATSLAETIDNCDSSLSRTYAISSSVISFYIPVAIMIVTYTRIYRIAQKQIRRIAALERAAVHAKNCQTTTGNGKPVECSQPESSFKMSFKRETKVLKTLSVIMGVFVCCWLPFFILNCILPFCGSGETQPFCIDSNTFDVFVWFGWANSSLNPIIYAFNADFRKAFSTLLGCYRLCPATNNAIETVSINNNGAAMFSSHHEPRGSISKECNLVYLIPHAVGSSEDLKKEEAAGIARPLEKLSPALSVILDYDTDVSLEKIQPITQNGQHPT
#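 Inducible HEK293 T-REx D1 cells, force-coupled to calcium signalling, were plated at 4000 cells/well with tetracycline and held overnight at 30 C. After no-wash calcium dye loading, compound-evoked calcium rise over 180 s flagged agonists.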
# D1 PAM: Potentiators of Human D1 Dopamine Receptor: qHTS; D(1A) dopamine receptor (Homo sapiens), P21728; HEK293 TREx D1 cells, calcium flux, dopamine EC20 potentiation; potentiation, % at 10 µM; actives 0.036% (n = 360,000); AID 504651, 2011; in the data active means potentiation above about 30%; further: 0% is about no effect
# D1 antagonist: Antagonist of Human D 1 Dopamine Receptor: qHTS; D(1A) dopamine receptor (Homo sapiens), P21728; HEK293 TREx D1 cells, calcium flux, dopamine EC80; stronger effect = lower value; activity change, negative = inhibition, % at 10 µM; actives 3.2% (n = 360,000); AID 504652, 2011; in the data active means activity change below about -30%; further: on the % scale 0 is the no-effect control and ±100 the full control effect
#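 Kinetic fluorescence of a calcium dye serves as the read-out. D1-expressing Hek293 Trex cells, induced overnight at 30 C, are exposed to compound for 180 s before an EC80 dopamine addition, then read 180 s further.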
# The depositor's hits bear a star; ? = inconclusive; / = not tested or not shown; ! = not confirmed by another sample.
SMILES,D3 antag,DRD3 agonist,D1 agonist,D1 PAM,D1 antagonist
CN(C)CCOc1ccccc1Cc1ccccc1,-75*,-82,17,-5,-18
O/N=C/c1cn(-c2ccccc2)nc1-c1cccnc1,-16,-3,2,-1,-10
Cc1ccccc1Nc1c(-c2ccc(N3CCOCC3)cc2)nc2ccccn12,/,1,-2,2,17
Cc1ccc(-n2cc(CN3CCN(c4ccccn4)CC3)c(-c3ccc(F)cc3)n2)cc1,-62*,-21,3,0,3
O=C(CNC(=O)c1ccccc1Br)N/N=C/c1ccccc1O,13,4,1,-7,-3
CC(C)C(=O)Nc1ccc(COc2ccccc2CN(Cc2ccccc2)C(=O)OC(C)(C)C)cc1,0,-11,/,/,/
CNc1ncnc2c1ncn2[C@H]1CN(CCOC)C[C@@H](CO)O1,-56*,5,/,/,/
COc1ccc(NC(=O)c2cccc(S(=O)(=O)N3CCc4ccccc43)c2)cn1,12,2,11,0,-31*
COc1ccc(CCNC(=O)CCCn2c(=O)c3cccn3c3ccc(F)cc32)cc1OC,/,9,4,-3,-12
CC(C)CCN1CCN(Cc2cccn2-c2cccnc2)CC1CCO (configuration not stated),-12,-9,30*,-1,34
COc1cc(/C=C2\SC(=S)N(c3cccnc3)C2=O)ccc1O,-10,1,30,-6,-6
Cc1cccc(CNC(=O)c2cnc3c(-c4cccc(C)c4)c(C)nn3c2C)c1,/,0,0,-6,-33*
COc1ccc(C2C(C(=O)NCc3ccco3)c3ccccc3C(=O)N2C)cc1 (configuration not stated),1,0,-1,-3,-9
O=C(NCc1cccnc1)c1nn(-c2ccc(F)cc2)nc1CO,/,-8,0,-1,-2
Cc1nn(S(=O)(=O)c2ccc(C(C)(C)C)cc2)c(C)c1S(=O)(=O)N1CCCCCC1,/,7,3,1,-5
COc1ccc(OCc2nc3ccccc3[nH]2)cc1,12,14,1,-6,-2
O=C(Nc1ccccc1)N1CCC(c2ccccc2)C1 (configuration not stated),-8,-2,3,-10,-7
O=C(Cn1cc(SCc2ccc(F)cc2)c2ccccc21)N1CCCCCC1,/,-15,5,-4,-25
CCOC(=O)c1nn(-c2ccc(C)cc2)c(=O)cc1OCC(=O)Nc1cccc(C)c1,-3,-8,7,-11,0
COc1ccc2c(c1)c1c(c(=O)n(Cc3ccccc3)c(=O)n1CC(=O)Nc1ccccc1F)n2C,/,2,4,-1,13
Cc1c(Cl)cccc1NC(=O)Cn1cc(C(=O)C2CCCCC2)c2ccccc21,/,14,3,-1,-3
Nc1nc(N2CCCCC2)c(C=O)c(N2CCCCC2)n1,-1,-8,2,-5,-36*
COc1ccc(N2CCN(Cc3cc(=O)oc4cc5c(cc34)CCCC5)CC2)cc1,13,-3,0,-6,0
Cc1cccc(/C=C/C(=O)c2ccc([N+](=O)[O-])o2)c1,-58*,-6,0,-7,-11
Cn1c(=O)[nH]c(=O)c2c1nc1n2CCN1c1ccccc1,/,45*,0,-2,12
SMILES,D3 antag,DRD3 agonist,D1 agonist,D1 PAM,D1 antagonist
CCCS(=O)(=O)Nc1c(C(=O)OC)[nH]c2ccccc12,3,-10,5,-4,-18
Cc1cc(O)c(C(C)C)cc1Cl,/,8,/,/,/
COc1ccc(NC(=O)Nc2ccc(F)c(Cl)c2)cc1,3,2,22,-9,-49*
Cc1nc(CSc2nsc(/C=C/N(C)C)c2C#N)cs1,-9,-3,31*,-8,-10
Cc1sc2ncnc(N/N=C/c3cccc(O)c3)c2c1C,10,8,1,6,3
O=C(c1ccc(F)cc1)C1CCN(Cc2cn[nH]c2-c2ccc(F)cc2)CC1,?,-10,10,-10,-24
CC(C)NC(=O)c1ccc(CN2CCC(Cc3ccccc3)CC2)cc1,-80*,-24,6,-8,29
CCn1c(=O)c([N+](=O)[O-])c(NCCN(C)C)c2ccccc21,-59*,-22,-1,-8,-13
Cc1ccc(OCC(=O)Nc2ccccc2C(=O)OCc2cc(=O)n3c(C)csc3n2)cc1,/,2,2,0,5
COc1ccc(C)cc1NC(=O)CCS(=O)(=O)c1ccc2c(c1)CC(=O)N2C,/,6,2,-1,-32*
CCCCCn1c(CN2CCN(c3cc(Cl)ccc3C)CC2)nc2c1c(=O)[nH]c(=O)n2C,18,87*,6,-1,41
CC(C)CCN(CCC(C)C)CC(O)Cn1c2ccccc2c(=O)c2ccccc21 (configuration not stated),-5,-3,3,10,32
CN=c1scc(-c2ccco2)n1/N=C/c1ccc(O)c(O)c1,-10,51*,7,-11,1
O=C(Nc1ccc(Br)cc1)N1CCCCCC1,1,-5,0,-7,-50*
O=C(NCc1ccccn1)c1cc(-c2ccccc2Cl)nc2ccccc12,8,3,1,0,-32*
CCCc1nn2c(=O)cc(COC(=O)c3cccs3)nc2s1,/,-8,7,-5,6
COc1ccc(CN2CCN(CCCc3ccccc3)C(CCO)C2)c(O)c1 (configuration not stated),1,-12,4,-4,3
CCOc1cccc(CC(=O)N2CCc3c([nH]c4ccccc34)C2c2ccc(Cl)cc2)c1OCC (configuration not stated),/,-6,2,-3,-86*
CCOC(=O)/C=C/C(=O)Nc1ccccc1-c1ccccc1NC(=O)/C=C/C(=O)OCC,-62*,-5,0,3,7
COc1ccc(C)cc1NC(=O)c1nnn(Cc2cccc(C(F)(F)F)c2)c1N,-27,-6,11,2,3
CCOC(=O)c1sc2nc(C)nc(NCCc3ccccn3)c2c1C,-2,5,3,-2,-3
O=C(COc1ccc(Cl)cc1Cl)Nc1nnc(C2=COCCO2)o1,-1,6,2,-7,-69*
O=C(N/N=C/c1ccco1)c1cc(-c2ccc(Cl)s2)[nH]n1,3,-6,28,-1,-43*
O=C(Nc1ccccc1C(=O)Nc1ccccn1)c1cc(F)c(F)cc1Cl,6,5,7,-1,-31*
CN1CCN(C(=S)Nc2ccc([N+](=O)[O-])cc2)CC1,?,-3,2,0,-33*
